# Reference: the supplement of paper PMC11732987, “Enantioselective OTUD7B fragment discovery through chemoproteomics screening and high-throughput optimisation” (Communications Chemistry, 2025)
# Values without a mark were called inactive.
# Experiments:
# Assay in all cases: log2 ratio of Biotin-Ahx-Ub-VS probe labelling (fragment/DMSO); higher = less target engagement (more negative = stronger competition), active = hit call of the paper (q ≤ 0.05, log2 ratio ≤ -1)
# Conditions in all cases: compound concentration: 200 uM; treatment time: 3 h
# [1] = molecular target: T1, OTUD6B (UniProt Q8N6M0)
# T1 sequence (whole entry): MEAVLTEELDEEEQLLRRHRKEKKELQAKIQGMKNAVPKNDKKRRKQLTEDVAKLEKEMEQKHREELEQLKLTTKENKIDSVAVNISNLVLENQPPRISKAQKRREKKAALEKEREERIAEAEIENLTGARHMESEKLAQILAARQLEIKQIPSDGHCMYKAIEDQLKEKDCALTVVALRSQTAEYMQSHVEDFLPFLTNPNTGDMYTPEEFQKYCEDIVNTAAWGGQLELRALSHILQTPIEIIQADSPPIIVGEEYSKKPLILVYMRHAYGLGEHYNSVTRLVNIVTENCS
# How it was run: (§1)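 Labelling with Biotin-Ahx-Ub-VS (0.5 µM final, 1 h) followed a 3 h triplicate treatment of HEK293T lysate (495 µg per sample, Tris/CHAPS/IGEPAL buffer with protease inhibitors) with fragment at 200 µM or vehicle. Labelled DUBs were NeutrAvidin-enriched, digested with LysC and trypsin, and run by diaPASEF LC-MS/MS. The values, average log2 fragment/vehicle ratios by unpaired t-test, come from global-median-normalised Spectronaut label-free quantities. Proteins with ≥2 unique peptides were used.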
# [2] = molecular target: T2, OTUD7B (UniProt Q6GQQ9)
# T2 sequence (whole entry): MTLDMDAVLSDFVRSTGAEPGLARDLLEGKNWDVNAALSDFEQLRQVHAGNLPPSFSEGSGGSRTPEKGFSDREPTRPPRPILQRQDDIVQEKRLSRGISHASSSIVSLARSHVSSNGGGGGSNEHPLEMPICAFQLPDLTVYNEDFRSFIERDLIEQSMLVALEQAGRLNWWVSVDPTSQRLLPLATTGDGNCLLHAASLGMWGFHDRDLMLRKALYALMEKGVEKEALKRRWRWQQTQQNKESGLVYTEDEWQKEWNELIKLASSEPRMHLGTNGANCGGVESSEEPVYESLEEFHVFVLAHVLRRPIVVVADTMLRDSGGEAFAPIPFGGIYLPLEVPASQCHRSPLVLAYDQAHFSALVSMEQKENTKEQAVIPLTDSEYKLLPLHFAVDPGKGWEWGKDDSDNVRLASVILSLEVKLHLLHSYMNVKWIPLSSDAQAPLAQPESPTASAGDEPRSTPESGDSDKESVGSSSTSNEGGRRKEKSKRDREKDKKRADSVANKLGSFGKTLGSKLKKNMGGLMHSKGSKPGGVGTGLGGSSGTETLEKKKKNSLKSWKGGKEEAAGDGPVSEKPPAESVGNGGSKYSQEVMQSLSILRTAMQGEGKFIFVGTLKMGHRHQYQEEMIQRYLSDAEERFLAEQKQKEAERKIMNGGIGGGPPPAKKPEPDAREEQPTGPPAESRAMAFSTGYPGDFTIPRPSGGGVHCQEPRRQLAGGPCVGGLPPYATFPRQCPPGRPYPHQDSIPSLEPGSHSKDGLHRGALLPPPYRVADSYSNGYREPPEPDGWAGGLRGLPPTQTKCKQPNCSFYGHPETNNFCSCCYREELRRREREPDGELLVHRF
# How it was run: as §1
# [3] = molecular target: PRPF8 (UniProt Q6P2Q9)
# How it was run: as §1
# [4] = molecular target: T3, PSMD7 (UniProt P51665)
# T3 sequence (whole entry): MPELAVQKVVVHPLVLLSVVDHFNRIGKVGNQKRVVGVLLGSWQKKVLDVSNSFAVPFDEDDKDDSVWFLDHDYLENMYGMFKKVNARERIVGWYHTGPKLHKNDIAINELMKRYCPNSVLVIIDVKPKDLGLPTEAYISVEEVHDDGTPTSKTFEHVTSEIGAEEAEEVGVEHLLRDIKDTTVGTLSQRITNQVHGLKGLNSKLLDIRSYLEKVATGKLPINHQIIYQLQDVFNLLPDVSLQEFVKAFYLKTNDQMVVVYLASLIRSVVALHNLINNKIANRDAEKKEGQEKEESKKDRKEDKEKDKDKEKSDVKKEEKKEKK
# How it was run: as §1
# [5] = molecular target: UCHL1 (UniProt P09936)
# Chain of UCHL1 (P09936 whole entry, looked up): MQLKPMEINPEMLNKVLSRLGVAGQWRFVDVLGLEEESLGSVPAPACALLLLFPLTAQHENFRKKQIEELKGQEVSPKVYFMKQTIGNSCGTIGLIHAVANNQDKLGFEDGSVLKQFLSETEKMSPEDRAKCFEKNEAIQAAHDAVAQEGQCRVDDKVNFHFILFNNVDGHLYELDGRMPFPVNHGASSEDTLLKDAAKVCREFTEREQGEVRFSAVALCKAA
# How it was run: as §1
# [6] = molecular target: T4, UCHL3 (UniProt P15374)
# T4 sequence (whole entry): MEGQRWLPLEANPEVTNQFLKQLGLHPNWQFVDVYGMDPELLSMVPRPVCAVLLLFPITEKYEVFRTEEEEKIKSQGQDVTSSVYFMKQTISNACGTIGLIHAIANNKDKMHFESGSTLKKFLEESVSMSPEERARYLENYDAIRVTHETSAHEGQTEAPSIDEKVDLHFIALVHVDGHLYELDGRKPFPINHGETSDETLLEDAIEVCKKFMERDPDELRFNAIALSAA
# How it was run: as §1
# [7] = molecular target: T5, UCHL5 (UniProt Q9Y5K5)
# T5 sequence (whole entry): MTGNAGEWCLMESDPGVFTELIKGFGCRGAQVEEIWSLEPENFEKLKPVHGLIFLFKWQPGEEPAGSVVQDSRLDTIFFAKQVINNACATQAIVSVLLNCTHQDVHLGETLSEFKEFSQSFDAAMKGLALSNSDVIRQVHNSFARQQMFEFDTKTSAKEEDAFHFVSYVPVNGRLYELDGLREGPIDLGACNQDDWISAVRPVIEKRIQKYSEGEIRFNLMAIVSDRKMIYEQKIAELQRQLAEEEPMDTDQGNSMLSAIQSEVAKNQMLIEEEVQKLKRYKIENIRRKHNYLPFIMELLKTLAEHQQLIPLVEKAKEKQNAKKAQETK
# How it was run: as §1
# [8] = molecular target: USP10 (UniProt Q14694)
# Chain of USP10 (Q14694 whole entry): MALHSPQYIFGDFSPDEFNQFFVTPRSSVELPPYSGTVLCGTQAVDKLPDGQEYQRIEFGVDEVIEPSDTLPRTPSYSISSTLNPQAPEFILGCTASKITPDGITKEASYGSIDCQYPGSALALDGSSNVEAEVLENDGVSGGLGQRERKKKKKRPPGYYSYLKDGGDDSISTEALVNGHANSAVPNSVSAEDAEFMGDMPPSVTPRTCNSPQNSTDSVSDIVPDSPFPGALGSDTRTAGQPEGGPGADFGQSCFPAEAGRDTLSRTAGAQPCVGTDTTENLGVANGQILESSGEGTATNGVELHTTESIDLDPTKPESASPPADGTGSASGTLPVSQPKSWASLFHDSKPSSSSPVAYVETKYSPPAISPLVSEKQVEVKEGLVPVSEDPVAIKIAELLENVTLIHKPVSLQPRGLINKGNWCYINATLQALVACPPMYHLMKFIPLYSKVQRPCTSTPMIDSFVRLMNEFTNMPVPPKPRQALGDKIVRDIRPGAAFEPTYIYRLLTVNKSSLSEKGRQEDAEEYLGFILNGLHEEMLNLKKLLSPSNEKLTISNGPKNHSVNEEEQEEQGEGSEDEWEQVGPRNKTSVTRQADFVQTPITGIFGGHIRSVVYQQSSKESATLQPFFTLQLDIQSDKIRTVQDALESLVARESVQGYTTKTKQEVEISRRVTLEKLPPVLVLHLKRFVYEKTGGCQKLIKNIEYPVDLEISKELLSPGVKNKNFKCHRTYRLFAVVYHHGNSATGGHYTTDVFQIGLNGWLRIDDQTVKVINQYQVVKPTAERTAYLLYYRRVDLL
# How it was run: as §1
# [9] = molecular target: T6, USP15 (UniProt Q9Y4E8)
# T6 sequence (whole entry): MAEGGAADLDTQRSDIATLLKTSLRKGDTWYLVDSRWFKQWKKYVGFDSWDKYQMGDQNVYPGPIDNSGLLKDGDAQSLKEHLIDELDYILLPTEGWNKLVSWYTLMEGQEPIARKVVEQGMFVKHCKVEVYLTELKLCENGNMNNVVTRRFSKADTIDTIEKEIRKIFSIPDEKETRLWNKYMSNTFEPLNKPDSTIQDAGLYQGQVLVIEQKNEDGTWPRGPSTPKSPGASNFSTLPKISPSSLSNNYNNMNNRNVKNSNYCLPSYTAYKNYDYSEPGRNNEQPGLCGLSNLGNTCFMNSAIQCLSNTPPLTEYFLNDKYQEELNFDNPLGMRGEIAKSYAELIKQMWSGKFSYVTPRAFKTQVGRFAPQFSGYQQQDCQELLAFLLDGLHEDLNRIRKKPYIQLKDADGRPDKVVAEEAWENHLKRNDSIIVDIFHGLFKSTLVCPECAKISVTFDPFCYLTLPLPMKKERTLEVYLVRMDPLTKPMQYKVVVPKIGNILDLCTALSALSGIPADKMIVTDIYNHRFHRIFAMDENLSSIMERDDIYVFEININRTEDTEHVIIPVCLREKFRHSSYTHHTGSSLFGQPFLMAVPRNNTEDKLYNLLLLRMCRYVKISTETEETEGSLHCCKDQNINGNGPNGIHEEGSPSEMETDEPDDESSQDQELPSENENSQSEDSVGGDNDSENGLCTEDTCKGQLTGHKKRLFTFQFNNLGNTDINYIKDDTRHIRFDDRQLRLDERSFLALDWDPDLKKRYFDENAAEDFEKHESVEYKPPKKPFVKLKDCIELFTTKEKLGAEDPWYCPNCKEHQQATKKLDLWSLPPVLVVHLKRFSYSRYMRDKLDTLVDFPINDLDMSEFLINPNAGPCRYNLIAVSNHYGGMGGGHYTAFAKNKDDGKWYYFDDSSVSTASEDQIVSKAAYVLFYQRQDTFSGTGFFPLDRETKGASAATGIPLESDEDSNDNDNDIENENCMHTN
# How it was run: as §1
# [10] = molecular target: USP16 (UniProt Q9Y5T5)
# Chain of USP16 (Q9Y5T5 whole entry, looked up): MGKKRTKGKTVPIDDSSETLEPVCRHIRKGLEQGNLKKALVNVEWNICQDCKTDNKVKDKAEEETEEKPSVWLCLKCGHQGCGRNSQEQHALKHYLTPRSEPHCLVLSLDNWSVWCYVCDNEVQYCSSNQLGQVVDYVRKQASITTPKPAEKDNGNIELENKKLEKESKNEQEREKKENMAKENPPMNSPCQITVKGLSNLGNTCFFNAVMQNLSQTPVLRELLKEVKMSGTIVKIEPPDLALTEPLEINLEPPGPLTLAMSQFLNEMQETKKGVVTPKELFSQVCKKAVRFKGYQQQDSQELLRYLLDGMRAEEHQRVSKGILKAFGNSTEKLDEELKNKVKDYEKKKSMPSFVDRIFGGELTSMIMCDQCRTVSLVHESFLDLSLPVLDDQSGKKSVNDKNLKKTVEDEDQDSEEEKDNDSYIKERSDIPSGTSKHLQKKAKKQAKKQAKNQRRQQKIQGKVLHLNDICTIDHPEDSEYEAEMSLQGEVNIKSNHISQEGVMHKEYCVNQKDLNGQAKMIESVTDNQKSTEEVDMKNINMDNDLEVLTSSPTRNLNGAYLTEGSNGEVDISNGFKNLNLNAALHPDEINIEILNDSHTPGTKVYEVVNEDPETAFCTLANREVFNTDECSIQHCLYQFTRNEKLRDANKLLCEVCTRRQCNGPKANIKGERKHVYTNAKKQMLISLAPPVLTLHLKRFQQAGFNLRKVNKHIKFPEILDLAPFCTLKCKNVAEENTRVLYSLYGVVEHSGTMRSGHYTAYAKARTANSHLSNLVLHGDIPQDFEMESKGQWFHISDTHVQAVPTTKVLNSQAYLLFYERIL
# How it was run: as §1
structure (smiles),measurement,setting,value
O=C(CCl)N(C1=CCCCC1)C1CC1,log2 ratio of Biotin-Ahx-Ub-VS probe labelling,[1],-0.00924
same,log2 ratio of Biotin-Ahx-Ub-VS probe labelling,[2],-0.39
same,log2 ratio of Biotin-Ahx-Ub-VS probe labelling,[3],0.215
same,log2 ratio of Biotin-Ahx-Ub-VS probe labelling,[4],0.0445
same,log2 ratio of Biotin-Ahx-Ub-VS probe labelling,[5],-1.24 (active)
same,log2 ratio of Biotin-Ahx-Ub-VS probe labelling,[6],0.218
same,log2 ratio of Biotin-Ahx-Ub-VS probe labelling,[7],-0.186
same,log2 ratio of Biotin-Ahx-Ub-VS probe labelling,[8],-0.112
same,log2 ratio of Biotin-Ahx-Ub-VS probe labelling,[9],-0.209
same,log2 ratio of Biotin-Ahx-Ub-VS probe labelling,[10],-0.193
